Results published in PubChem BioAssay AID778 (Sanford-Burnham Center for Chemical Genomics, 2007).
About 20,000 (21%) of roughly 96,000 compounds were called active. A selection follows. Values without a mark were called inactive.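 How the source made its calls: active means CYP2C19 inhibition above a set limit at 5 µM in the primary screen (cut at about 50% in these data); inactive means the rest.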

Target: Cytochrome P450 2C19 (Homo sapiens) (UniProt P33261)
Experiment: blockers of cytochrome P450 2C19 activity – biochemical, luminescence, ADME assay, primary screen (AID 778);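 further: plate controls were negative control wells for no effect and 2.5 mM tranylcypromine positive control for full effect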
Conditions: CYP2C19 Supersomes, luciferin-H EGE luminescence, 30 min; at 5 µM; hits give high values

Cytochrome P450 2C19 (Homo sapiens), sequence (P33261 whole entry, looked up): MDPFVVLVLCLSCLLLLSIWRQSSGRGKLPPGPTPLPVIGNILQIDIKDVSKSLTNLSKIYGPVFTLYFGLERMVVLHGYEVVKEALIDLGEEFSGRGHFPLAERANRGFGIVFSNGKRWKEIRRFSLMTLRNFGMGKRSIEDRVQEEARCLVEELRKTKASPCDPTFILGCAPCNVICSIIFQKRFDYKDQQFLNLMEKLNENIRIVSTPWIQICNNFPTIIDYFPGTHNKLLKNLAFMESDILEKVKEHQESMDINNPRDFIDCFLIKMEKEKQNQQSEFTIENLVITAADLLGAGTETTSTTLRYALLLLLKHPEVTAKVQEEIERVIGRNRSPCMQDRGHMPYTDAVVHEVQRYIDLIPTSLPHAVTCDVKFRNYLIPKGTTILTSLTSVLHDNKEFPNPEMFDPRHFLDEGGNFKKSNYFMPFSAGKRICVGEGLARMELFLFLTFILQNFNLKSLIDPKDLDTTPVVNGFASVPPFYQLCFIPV

SMILES | inhibition
CCOc1ccc(C(CCc2ccccc2)NC(=O)c2ccc(OC)c(OC)c2)cc1OCC (stereo unspecified) | 56.7% (active)
COc1ccc(CCn2c(-c3ccco3)nc3nc4ccccc4nc32)cc1OC | 16.7%
CCN1C(=O)/C(=C2/Sc3ccccc3N2CCCS(=O)(=O)O)SC1=S | 0%
CC1(C)CC(=O)C(C=NCCC2=CCCCC2)=C(O)C1 | 9.5%
O=C(NCc1ccccn1)c1cc2ccccc2oc1=O | 1.3%
Cc1ccc(C(c2nnnn2CS(=O)(=O)c2ccc(C)cc2)N2CCC(C(N)=O)CC2)cc1 (stereo unspecified) | 0.4%
O=C(Nc1c2c(nn1-c1ccc(F)cc1)CS(=O)C2)C12CC3CC(CC(C3)C1)C2 (stereo unspecified) | 9.1%
C/C(=N\O)C1(C)N(O)C(C)(C)C(c2ccc(Br)cc2)=[N+]1[O-] (stereo unspecified) | -15.7%
Cc1csc(NC(=O)NC2(C(F)(F)F)Oc3ccccc3O2)n1 | -13.3%
O=C1NC2(CCCCC2)N=C1c1ccccc1 | 25%
COc1ccc(OC)c(-n2cc3c(=O)n(C)c(=O)n(C)c3c2)c1 | 38.6%
CC(NC(=O)c1ccco1)C(=O)Nc1nc(-c2ccccn2)cs1 (stereo unspecified) | 6%
COC(=O)c1ccccc1NC(=O)C1CCN(S(=O)(=O)c2cc(OC)ccc2OC)CC1 | 93.5% (active)
Cc1ccc(Oc2nc3ccccc3n3c(C)nnc23)cc1 | -14.5%
Cc1cccc(N=C2NC(=O)CS2)c1C | 7.4%
O=C1c2cccc3cc(Br)cc(c23)C(=O)N1Nc1ccccc1 | 29.2%
COc1cccc(-n2c(SCC(=O)NC3CCCCC3)nc3n[nH]c(C)c3c2=N)c1 | 50.9% (active)
COc1ccc(NC(=O)ON=C2c3ccccc3-c3ccccc32)cc1 | 11.6%
Cc1cc2[nH]ncc2cc1NC(=S)NC(=O)c1ccccc1 | 99.2% (active)
COc1ccc(NC(=O)Cn2nnc(C(=O)NCCc3ccc(OC)c(OC)c3)c2N)cc1 | 4.1%
CCOC(=O)CSc1nnc(CNC(=O)c2cccs2)n1-c1ccccc1 | -5.7%
COc1ccc2oc(C)c(NC(C)=O)c2c1 | 13.5%
Fc1ccc(CNc2nc3ccccc3n3nnnc23)cc1 | 6%
c1ccc2c(CNn3cnnc3)cccc2c1 | 26.1%
FC(F)(F)c1cnc(Oc2ccccc2-c2nnc(-c3ccc(Cl)cc3)o2)c(Cl)c1 | 66.1% (active)
COCCn1c(SCc2nc3cc(OC)c(OC)cc3c(=O)[nH]2)nnc1-c1ccncc1 | -13.4%

SMILES | inhibition
CCOC(=O)Cn1c(SC)nc2sc3c(c2c1=O)CC(C)(C)OC3 | 8.2%
O=C(O)C1CCN(S(=O)(=O)N2CCOCC2)CC1 | -3%
CC(C)(C)N1CC(c2nc3ccccc3n2Cc2ccc(F)cc2)CC1=O (stereo unspecified) | 12.1%
Cn1c(=NC(=O)CSCC(=O)N2CCCCC2)sc2ccccc21 | 73.6% (active)
O=C(Cc1ccccc1)n1nc(-c2ccccc2)nc1NCc1ccco1 | 15.9%
CCOc1cccc(-c2nnc3sc(COc4ccc(OC)cc4)nn23)c1 | 19.8%
CC(C)=C1SC(N2CCN(c3cccc(C)c3)CC2)=NC1=O | 6.5%
COc1ccc(Cc2nnc(NS(=O)(=O)Cc3ccccc3)s2)cc1 | 9%
C#CCN(N(C)c1ncc(C(F)(F)F)cc1Cl)S(=O)(=O)c1ccc2ccccc2c1 | 94.5% (active)
CCC(=O)N(C)C(c1ccccc1Cl)c1nnnn1-c1c(C)cccc1C (stereo unspecified) | 11.1%
CCOc1ccccc1C1CC(c2ccccc2)Nc2nc(N)nn21 (stereo unspecified) | 44.9%
CCN(CC)C(=O)CSc1nnc(-c2cnccn2)n1-c1ccc(C)cc1 | -1.8%
CCOc1cc(C(=O)Nc2ncccn2)cc(OCC)c1OCC | 7.1%
Cc1c(CCO)c(=O)[nH]n1C(=O)c1c(F)cccc1F | 10%
O=C(CSCc1ccccc1Cl)NNC(=O)c1ccccc1 | 40.1%
CCOC(=O)N1CCN(C(=O)CN(c2ccc(C)c(C)c2)S(=O)(=O)c2ccccc2)CC1 | 63.2% (active)
CC(C)CCNC(=O)C1CCCN(S(=O)(=O)c2ccc(F)cc2)C1 (stereo unspecified) | 7.6%
COc1ccc(NC(=O)Cn2c(-c3ccc(OC)cc3)cn(-c3ccc(C)cc3)c2=O)cc1 | -4.3%
CCc1ccc(CNC(=O)C2CC(=O)N(CCc3ccc(C)cc3)C2)cc1 (stereo unspecified) | 54.2% (active)
COc1ccc(C2C(C#N)=C(/N=C/N3CCOCC3)OC3=C2C(=O)CC(C)(C)C3)cc1OC (stereo unspecified) | 21%
O=S(=O)(NCCNS(=O)(=O)c1ccccc1)c1ccccc1 | 89% (active)
CCOC(=O)c1nnn(-c2nonc2-n2cccc2)c1CN1CCOCC1 | 3.7%
CN(C)Cc1c(C#N)c2ccccc2n1C | -0.3%
CC(C(=O)N1CCOCC1)N1c2cccc3cccc(c23)S1(=O)=O (stereo unspecified) | 80.5% (active)
O=S(=O)(NCC1OCCc2ccccc21)c1ccccc1 (stereo unspecified) | 53.6% (active)
COc1ccc(-n2nc3c(c2NC(=O)Cc2cccc(C)c2)CS(=O)C3)cc1 (stereo unspecified) | 76.9% (active)

SMILES | inhibition
CCOC(=O)CSc1nnc(-c2cccc(Br)c2)o1 | 28.9%
Cc1cccc(NC(=O)Nc2cccc(Oc3c(F)c(F)c(F)c(F)c3F)c2)c1 | 0.7%
NC(=O)CCCC1=NS(=O)(=O)c2ccccc2N1 | -6.5%
COc1ccc(Cn2c(=O)sc3ccccc32)cc1OC | 99.8% (active)
CCOC(=O)C1=C(C)NC(C)=C(C(=O)OCC)C1c1ccccn1 | 50.3% (active)
N=c1oc2ccccc2cc1C(=O)N/N=C/c1ccccc1 | 31.7%
COC(=O)Cc1cc(=O)oc2c(C)c(O)ccc12 | 17.9%
CCOC(=O)CNC(=O)CSc1nnc(COc2ccc(Cl)cc2)n1CC | 14.7%
Cc1c(C(=O)OCC(=O)N(CCC#N)c2ccccc2)oc2c1ccc1ccccc12 | 18.2%
Fc1ccc(N2CCN(Cc3cnc(Oc4ccc(Br)cc4)s3)CC2)cc1 | 2.8%
O=C(COc1ccc2c(C(F)(F)F)cc(=O)oc2c1)Nc1ccc2c(c1)OCCO2 | -8.9%
Cc1nnc(SCC(=O)N(C(C)C)C(C)C)nc1C | 22.9%
COc1cccc(OC)c1C(=O)Nc1ccc(N2CCCCC2)cc1 | -3.6%
CSc1ccc(C#N)cc1NC(=O)c1cccc(Cl)c1 | 17.9%
Cc1ccc(Cc2nc(-c3cccc(C)c3)no2)cc1 | 2.2%
CCOC(=O)N1CCN(S(=O)(=O)c2cc(Br)cc3c2N(C(=O)C2CC2)CC3)CC1 | 30.1%
Cc1cccc(-n2cnc(C(=O)Nc3cccnc3)c2)n1 | 57% (active)
CC1(C)C(=O)C2(CCCCC2)C(=O)OC1c1cccs1 (stereo unspecified) | 15.1%
O=C(NCc1cn2ccsc2n1)Nc1ccc(Cl)cc1 | 29.8%
COc1ccc(CCNC(=O)CN2CCC(n3nnc4cc(F)ccc43)CC2)cc1OC | 22.7%
CN1CCN(CCCNC(=O)c2cc3c(=O)oc4ccccc4c3s2)CC1 | -1.6%
CC(=O)Nc1ccn(Cc2c(F)cccc2Cl)n1 | 48.9%
Cc1nc2ccc(S(=O)(=O)NCC(=O)O)cc2s1 | -10.3%
COc1cc(=O)[nH]c(=O)n1C(=O)Cc1ccccc1 | 5.6%
Cc1nc(N2CCOCC2)nc2c1CCCC2 | 28.5%
CCCNS(=O)(=O)c1ccc(CCC(=O)NCc2cccnc2)cc1 | 22.4%

SMILES | inhibition
CCCCNC(=O)C(=O)c1ccccc1NC(C)=O | 13%
COc1ccc(Cl)cc1S(=O)(=O)N1CCN(CC(=O)C(C)(C)C)CC1 | 85.9% (active)
CCOC(=O)N1CCN(C(=O)CN(C2CCCCC2)S(C)(=O)=O)CC1 | -5.6%
O=c1c2ccccc2nnn1CSc1nc2sc3c(c2c(=O)n1CC1CCCO1)CCC3 (stereo unspecified) | 56.4% (active)
CCCn1nc2cc(C(=O)NCc3ccccc3)ccc2c1OCC | 2.2%
Cc1ccc(C(=O)c2c(NC(=O)c3ccccc3)sc(C)c2C)cc1 | 23.7%
O=C(Nc1nnc(CCOCCOCCc2nnc(NC(=O)c3ccco3)s2)s1)c1ccco1 | 0.8%
Cn1c(SCC(=O)OC2CCCCC2)nnc1-c1ccc(S(=O)(=O)N2CCCC2)cc1 | 5.7%
COC(=O)Cn1c2ccc(C)cc2c2nc(C)sc21 | -3.3%
N#C/C(=C/c1ccc(Cl)cc1)NC(=O)c1ccccc1 | 3.3%
Cc1ccc(-n2c(=O)cc(N3CCN(Cc4ccccc4)CC3)[nH]c2=O)cc1 | 1.5%
COc1cc(OC)cc(C(=O)NC2CCN(C(=O)N3c4ccccc4Sc4ccccc43)CC2)c1 | 5.8%
O=C(c1ccc(F)cc1)c1c[nH]c(C(=O)NCc2cccnc2)c1 | 65.3% (active)
COc1ccc(-c2nc(CCNC(=O)c3ccc(Br)o3)cs2)cc1 | 58.8% (active)
O=C(CSCc1c(Cl)cccc1Cl)NN1C(=O)c2ccccc2C1=O | 43.5%
c1ccc2c(C[n+]3csc4ccccc43)cccc2c1 | 60.7% (active)
CN1CCN(c2nc3c(c(=O)[nH]c(=O)n3C)n2Cc2cccc3ccccc23)CC1 | 1.2%
Cc1nnc2sc(-c3ccco3)nn12 | -0.9%
O=C(CNC(=O)c1ccccc1)NCC(=O)OCc1ccc(Cl)cc1 | 7.3%
N#CCCN(CCC#N)c1nnc(-c2ccccc2)s1 | 29%
CN(C)Cc1c(O)ccc2occ(C(O)c3ccccc3)c12 (stereo unspecified) | 70.5% (active)
Cc1cccn2c(=O)c3cc(C(=O)N4COCC4(C)C)n(C)c3nc12 | 0.5%
Cc1nc(SC(C)C)[nH]c(=O)c1Cc1ccccc1 | 38.8%
